Measurements published in PubChem BioAssay (NCATS).
Inconclusive results are not listed. The source made the active and inactive calls. Unless noted, the call rests on the fitted dose curve; in most records, active means well fitted curve in the direction sought with a large enough effect; inconclusive means small, poorly fitted or top-dose-only effect, or another doubt; inactive means no such curve, though single readings can be large; an effect the other way counts as inactive or inconclusive.

What was measured:
[1] = NS1 protein of Zika virus - qHTS assay to identify small molecule inhibitors in human HEK 293 cells (AID 1347053);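 further: plate controls were infected untreated cells for no effect and uninfected cells for full effect; nearly all actives have a fitted effect of over 55% in size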
Outline: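 Compound-treated (1 h pre-infection) HEK 293 cells infected with ZIKV MR766, MOI = 0.5; after 24 h at 37 C, NS1 read by TR-FRET; data normalized to uninfected and infected controls.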

[2] = biological target: T1, Tyrosine-protein phosphatase non-receptor type substrate 1 (Homo sapiens) + Leukocyte surface antigen CD47 (Homo sapiens) (UniProt P78324+Q08722); assay: CD47-SIRPalpha protein protein interaction - LANCE assay qHTS validation (AID 1347057; active means well fitted curve in the direction sought with a large enough effect in the signal ratio, with a control signal flat, not every such curve was filed as active; the % refers to the signal ratio; further: potency means the concentration at half of the fitted maximal effect)
T1 sequence (P78324 whole entry, looked up, the tested form may be a part): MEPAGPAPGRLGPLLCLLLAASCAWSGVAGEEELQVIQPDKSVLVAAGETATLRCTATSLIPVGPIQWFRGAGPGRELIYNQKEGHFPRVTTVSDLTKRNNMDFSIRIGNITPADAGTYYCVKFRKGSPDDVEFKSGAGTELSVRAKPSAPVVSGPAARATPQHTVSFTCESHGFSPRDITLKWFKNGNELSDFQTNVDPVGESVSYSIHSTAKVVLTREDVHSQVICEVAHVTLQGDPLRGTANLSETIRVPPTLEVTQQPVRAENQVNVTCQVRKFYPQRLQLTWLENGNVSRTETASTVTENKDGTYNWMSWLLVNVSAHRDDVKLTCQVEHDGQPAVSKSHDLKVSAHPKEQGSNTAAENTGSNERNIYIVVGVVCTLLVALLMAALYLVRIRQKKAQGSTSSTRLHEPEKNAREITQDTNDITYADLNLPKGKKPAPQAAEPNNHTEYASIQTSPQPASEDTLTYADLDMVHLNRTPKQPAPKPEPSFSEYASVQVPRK
T1 sequence (Q08722 whole entry, looked up, the tested form may be a part): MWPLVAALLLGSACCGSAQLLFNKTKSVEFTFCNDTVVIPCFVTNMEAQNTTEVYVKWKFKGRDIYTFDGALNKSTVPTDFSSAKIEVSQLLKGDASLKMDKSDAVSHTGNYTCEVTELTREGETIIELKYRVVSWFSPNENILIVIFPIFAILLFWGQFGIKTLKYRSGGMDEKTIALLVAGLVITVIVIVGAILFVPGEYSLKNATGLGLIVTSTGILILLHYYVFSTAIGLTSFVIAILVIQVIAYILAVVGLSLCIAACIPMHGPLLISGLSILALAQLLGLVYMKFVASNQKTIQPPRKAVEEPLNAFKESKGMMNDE
Outline: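 Inhibition of soluble CD47/SIRPalpha ectodomain association by titrated compounds, measured as 665/615 nm time-resolved FRET ratio after sequential 30 min room-temperature incubations.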

[3] = biological target: T1, Tyrosine-protein phosphatase non-receptor type substrate 1 (Homo sapiens) + Leukocyte surface antigen CD47 (Homo sapiens); assay: CD47-SIRPalpha protein protein interaction - Alpha assay qHTS validation (AID 1347059);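 further: bead proximity luminescence from CD47 binding SIRPalpha after compound preincubation with SIRPalpha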; further: potency means the concentration at half of the fitted maximal effect
Outline: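 AlphaScreen signal between CD47-His (12.5 nM) and biotin-SIRPalpha (25 nM) soluble extracellular domains, bead-captured via Ni-NTA and streptavidin. Compounds, in 7-point titrations, met SIRPalpha 30 min before CD47; PBS pH 7.4 with 0.05% IGEPAL.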

[4] = biological target: Parathyroid hormone/parathyroid hormone-related peptide receptor (Homo sapiens) (UniProt Q03431); assay: qHTS for PTHR1 Agonists: Optimization Screen against the NCGC LOPAC library (AID 1347079);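 further: GloSensor cAMP luminescence in HEK-293 GP2 cells expressing human PTHR1 with IBMX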; further: potency means the concentration at half of the fitted maximal effect
Sequence of Parathyroid hormone/parathyroid hormone-related peptide receptor (Homo sapiens) (Q03431 whole entry, looked up): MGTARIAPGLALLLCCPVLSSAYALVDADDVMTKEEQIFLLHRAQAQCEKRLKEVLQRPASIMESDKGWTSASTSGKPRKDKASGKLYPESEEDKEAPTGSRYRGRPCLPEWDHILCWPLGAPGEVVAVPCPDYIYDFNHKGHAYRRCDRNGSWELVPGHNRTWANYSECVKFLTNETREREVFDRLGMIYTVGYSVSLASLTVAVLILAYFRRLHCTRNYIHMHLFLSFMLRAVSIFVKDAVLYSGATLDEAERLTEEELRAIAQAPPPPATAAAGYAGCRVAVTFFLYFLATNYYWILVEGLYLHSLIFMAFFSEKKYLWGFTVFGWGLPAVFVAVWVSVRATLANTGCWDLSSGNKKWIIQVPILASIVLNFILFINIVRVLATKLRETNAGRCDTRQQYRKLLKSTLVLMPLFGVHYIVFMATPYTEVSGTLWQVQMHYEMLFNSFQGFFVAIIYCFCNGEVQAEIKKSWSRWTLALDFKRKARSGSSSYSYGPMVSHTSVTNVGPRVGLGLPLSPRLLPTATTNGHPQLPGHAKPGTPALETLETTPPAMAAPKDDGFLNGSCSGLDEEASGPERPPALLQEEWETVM
Outline: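 HEK-293 GP2 cells, PTHR1 + GloSensor cAMP; 3000 cells/well, o/n. Luciferin + IBMX 0.5mM each (stock), 1 hr 37C. Cpd titration, 1 hr 37C. Lum after 15 min RT. Ctrl M-PTH(1-15) top 10uM.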

[5] = biological target: Furin (Homo sapiens) (UniProt P09958); assay: Furin counterscreen qHTS for Zika virus inhibitors (AID 1347149); further: potency means the concentration at half of the fitted maximal effect; nearly all actives have a fitted effect of over 70% in size
Sequence of Furin (Homo sapiens) (P09958 whole entry, looked up): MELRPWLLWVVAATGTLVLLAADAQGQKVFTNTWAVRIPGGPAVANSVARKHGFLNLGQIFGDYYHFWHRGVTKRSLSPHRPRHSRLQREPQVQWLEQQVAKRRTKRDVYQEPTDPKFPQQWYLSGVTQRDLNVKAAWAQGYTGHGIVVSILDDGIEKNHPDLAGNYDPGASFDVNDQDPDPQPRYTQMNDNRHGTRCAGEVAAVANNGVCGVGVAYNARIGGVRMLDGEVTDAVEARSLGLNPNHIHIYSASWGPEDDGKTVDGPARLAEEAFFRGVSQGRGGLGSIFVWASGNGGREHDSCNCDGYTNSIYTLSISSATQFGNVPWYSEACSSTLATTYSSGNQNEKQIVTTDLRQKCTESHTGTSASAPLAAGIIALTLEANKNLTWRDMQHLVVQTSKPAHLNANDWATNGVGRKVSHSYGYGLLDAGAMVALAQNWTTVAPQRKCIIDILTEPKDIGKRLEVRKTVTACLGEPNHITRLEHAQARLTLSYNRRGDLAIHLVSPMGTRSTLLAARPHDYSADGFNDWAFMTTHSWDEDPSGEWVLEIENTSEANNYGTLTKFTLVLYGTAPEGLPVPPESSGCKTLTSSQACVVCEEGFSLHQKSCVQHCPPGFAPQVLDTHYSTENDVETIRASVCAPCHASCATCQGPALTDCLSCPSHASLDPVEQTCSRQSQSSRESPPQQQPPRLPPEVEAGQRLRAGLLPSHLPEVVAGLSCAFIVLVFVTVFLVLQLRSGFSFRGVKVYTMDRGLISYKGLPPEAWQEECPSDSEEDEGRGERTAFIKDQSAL
Outline: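 Counterscreen measures cleavage of 2 microM BOC-RVRR-AMC, below its ~15 microM Km, by 5 nM full-length human furin at pH 7.0 after a 15-min compound preincubation. Inhibition derives from the 15-min fluorescence increase at 37C.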

[6] = test system: Zika virus NS2B-NS3 protease (unlinked); assay: Optimization of GU AMC qHTS for Zika virus inhibitors: Unlinked NS2B-NS3 protease assay (AID 1347151); further: nearly all actives have a fitted effect of over 80% in size; further: potency means the concentration at half of the fitted maximal effect
Outline: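 Noncovalent complex of NS2B hydrophilic domain and NS3 protease domain, 25 nM final, in 10 mM Tris-HCl pH 8.0, 0.01% Tween 20. AMC fluorescence change over 15 min at room temperature was fitted to a 4-parameter Hill equation.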

[7] = test system: Zika virus NS2B-NS3 protease (unlinked complex); assay: Confirmatory screen GU AMC qHTS for Zika virus inhibitors (AID 1347153);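 further: percent inhibition with 0% = no inhibitor control and 100% = no enzyme control; nearly all actives have a fitted effect of over 70% in size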
Outline: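 Unlinked enzyme 25 nM, Tris pH 8.0/0.01% Tween 20; cpd 15 min RT, dark; + AMC substrate 10 µM (Km 18.3 µM); 340/450 nm read at t0 and 15 min; % inhibition → 4-param fit.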

[8] = test system: Zika virus NS2B-NS3 protease; assay: Primary screen GU AMC qHTS for Zika virus inhibitors (AID 1347154); further: nearly all actives have a fitted effect of over 70% in size; further: potency means the concentration at half of the fitted maximal effect
Outline: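 Fluorogenic AMC-substrate cleavage by noncovalent NS2B-NS3 protease complex (25 nM, pH 8.0 Tris buffer with Tween 20) followed for 15 minutes at room temperature (~20% conversion). Percent inhibition from ex340/em450 signal change, fitted by 4-parameter Hill equation.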

[9] = Vero cells viability qHTS for Zika virus inhibitors (AID 1347167); further: potency means the concentration at half of the fitted maximal effect
Outline: (§1)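 Luminescent ATP readout (CellTiter Glo) after 30 min at 37 degrees C gives viability; cells in DMEM + 4% FBS were treated 24 to 48 hours with compound, following overnight attachment.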

[10] = HepG2 cells viability qHTS for Zika virus inhibitors (AID 1347168); further: on the % scale 0 is the no-effect control and ±100 the full control effect
Outline: as §1

[11] = biological target: N-terminal Xaa-Pro-Lys N-methyltransferase 1 (Homo sapiens) (UniProt Q9BV86); assay: qHTS Assay for Inhibitors of N-terminal methyltransferase 1 (NTMT1): LOPAC validation of the NTMT1 SAHH-coupled ThioGlo3 Assay (AID 1347143);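 further: SAH from peptide methylation measured as thiol fluorescence via SAHH coupling and ThioGlo3; nearly all actives have a fitted effect of over 70% in size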; further: potency means the concentration at half of the fitted maximal effect
Sequence of N-terminal Xaa-Pro-Lys N-methyltransferase 1 (Homo sapiens) (Q9BV86 whole entry, looked up): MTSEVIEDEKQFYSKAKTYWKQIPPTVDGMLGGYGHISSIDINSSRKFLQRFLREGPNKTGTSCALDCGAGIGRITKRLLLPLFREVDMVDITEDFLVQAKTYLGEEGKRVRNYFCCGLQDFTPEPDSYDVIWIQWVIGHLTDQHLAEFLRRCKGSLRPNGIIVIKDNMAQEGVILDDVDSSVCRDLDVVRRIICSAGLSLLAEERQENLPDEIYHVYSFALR
Outline: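 NTMT1 125nM + cpds (various conc.), 1 min RT; add SAM 100uM/SAHH 10uM/ThioGlo3 15uM (addition mix). SAHH-coupled thiol detection, Ex340/Em450, t0 and 30 min RT; signal normalized to background. LOPAC 1280-cpd pilot.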

[12] = biological target: Lysine-specific demethylase 5B (Homo sapiens) (UniProt Q9UGL1); assay: Optimization screen for KDM5B Histone Demethylases FDH coupled qHTS against the LOPAC library (AID 1347166); details: KDM5B demethylation, FDH-coupled NADH fluorescence (FDH is formaldehyde dehydrogenase); at 57.5 µM (top of the series); further: 0% is about no effect
Sequence of Lysine-specific demethylase 5B (Homo sapiens) (Q9UGL1 whole entry, looked up): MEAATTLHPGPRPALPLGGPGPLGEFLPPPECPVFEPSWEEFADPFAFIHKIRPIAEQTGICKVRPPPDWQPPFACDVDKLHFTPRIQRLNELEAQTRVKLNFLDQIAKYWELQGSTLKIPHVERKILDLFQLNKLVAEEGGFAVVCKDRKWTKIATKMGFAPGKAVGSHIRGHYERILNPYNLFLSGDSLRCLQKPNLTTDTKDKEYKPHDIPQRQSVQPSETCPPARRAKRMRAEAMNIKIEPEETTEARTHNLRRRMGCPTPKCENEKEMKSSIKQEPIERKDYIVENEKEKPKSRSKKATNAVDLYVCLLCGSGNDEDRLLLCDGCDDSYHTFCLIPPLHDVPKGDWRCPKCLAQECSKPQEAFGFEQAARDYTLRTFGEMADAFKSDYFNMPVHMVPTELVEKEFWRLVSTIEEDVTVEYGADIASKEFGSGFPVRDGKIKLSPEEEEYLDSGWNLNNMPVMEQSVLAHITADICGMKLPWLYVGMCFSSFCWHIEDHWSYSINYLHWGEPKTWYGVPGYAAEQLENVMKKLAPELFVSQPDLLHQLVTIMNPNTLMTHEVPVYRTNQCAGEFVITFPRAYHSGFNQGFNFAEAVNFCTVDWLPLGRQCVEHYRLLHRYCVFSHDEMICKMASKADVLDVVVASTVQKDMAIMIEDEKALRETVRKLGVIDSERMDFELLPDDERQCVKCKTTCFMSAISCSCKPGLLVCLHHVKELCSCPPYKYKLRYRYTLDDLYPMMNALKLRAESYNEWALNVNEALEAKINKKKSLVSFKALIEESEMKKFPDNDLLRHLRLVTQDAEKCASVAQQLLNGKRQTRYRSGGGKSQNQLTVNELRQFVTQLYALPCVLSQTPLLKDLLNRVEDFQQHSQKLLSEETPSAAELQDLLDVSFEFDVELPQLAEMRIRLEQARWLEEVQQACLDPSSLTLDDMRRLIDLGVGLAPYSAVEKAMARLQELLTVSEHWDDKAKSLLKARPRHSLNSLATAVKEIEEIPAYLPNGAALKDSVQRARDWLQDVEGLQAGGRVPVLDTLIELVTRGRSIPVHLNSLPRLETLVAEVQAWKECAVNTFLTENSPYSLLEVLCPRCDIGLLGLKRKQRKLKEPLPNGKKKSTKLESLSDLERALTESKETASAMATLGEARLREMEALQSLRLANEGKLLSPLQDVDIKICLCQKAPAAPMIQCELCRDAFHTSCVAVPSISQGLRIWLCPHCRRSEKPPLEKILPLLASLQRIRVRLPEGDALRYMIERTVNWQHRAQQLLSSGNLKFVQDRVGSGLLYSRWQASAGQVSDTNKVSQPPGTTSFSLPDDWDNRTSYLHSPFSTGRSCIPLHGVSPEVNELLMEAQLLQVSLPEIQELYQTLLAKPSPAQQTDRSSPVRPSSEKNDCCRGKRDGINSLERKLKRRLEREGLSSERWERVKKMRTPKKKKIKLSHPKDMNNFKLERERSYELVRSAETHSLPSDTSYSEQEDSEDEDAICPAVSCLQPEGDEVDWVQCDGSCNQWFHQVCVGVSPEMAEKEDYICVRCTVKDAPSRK
Outline: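 KDM5BDeltaAP (200nM final) in 50mM HEPES pH 7.5, 0.01% Tween-20 was preincubated with compound for 10 min at room temperature. A substrate mix of 12.5uM H3K4Me3, 25uM a-ketoglutarate, ascorbate, Fe2+, NAD+ and formaldehyde dehydrogenase was then added. NADH fluorescence (340/450 nm) was read initially and after 30 min.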

[13] = Confirmatory screen NINDS Rhodamine qHTS for Zika virus inhibitors (AID 1347161); further: potency means the concentration at half of the fitted maximal effect; nearly all actives have a fitted effect of over 60% in size
Outline: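 Purified linked NS2B-NS3 protease (NS2B hydrophilic domain joined to NS3 protease by flexible linker), 25 nM in 10 mM Tris-HCl pH 8.0, 0.01% Tween 20. Compounds titrated, 15 min preincubation at room temperature; 1.5 microM Rhodamine110 substrate, FITC fluorescence change over 15 min.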

[14] = test system: Zika virus NS2B-NS3 protease (linked); assay: 384 well plate NINDS AMC confirmatory qHTS for Zika virus inhibitors (AID 1347163); further: potency means the concentration at half of the fitted maximal effect; nearly all actives have a fitted effect of over 50% in size
Outline: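 Fluorescence at 355/460 nm was read after 25 minutes of cleavage of 30 microM Ac-VKTGKR-AMC at room temperature, in the dark. Before substrate addition, compounds (up to 1 mM final) sat ~15 minutes with 5, 30 or 60 nM linked protease. Signals were normalized to no-enzyme and no-inhibitor wells.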

[15] = test system: Zika virus NS2B-NS3 protease (linked construct); assay: 384 well plate NINDS Rhodamine confirmatory qHTS for Zika virus inhibitors (AID 1347164);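 further: fluorescence from protease cleavage of Ac-LKRR-rhodamine 110 substrate; potency means the concentration at half of the fitted maximal effect; nearly all actives have a fitted effect of over 65% in size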
Outline: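 Linked protease at a final 5 nM, 30 nM or 60 nM was preincubated ~15 min with compounds, then given 10 microM Ac-LKRR-Rhodamine 110. Fluorescence (ex 485/em 538 nm) after 25 min in the dark at room temperature.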

CCc1ccc2c(-c3cccc(Cl)c3)nc(=O)n(CC)c2n1
inactive: Potency [1] | Potency [2] | Potency [3] | Potency [7] | Potency [8] | Potency [9] | outcome [10]
active: Potency [4] 2.67 µM | Potency [5] 21.5 µM | Potency [6] 26.7 µM

O=[N+]([O-])c1cccc2cn[nH]c12
inactive: Potency [1] | Potency [2] | Potency [3] | Potency [4] | Potency [11] | Potency [6] | Potency [8] | activity, negative = inhibition [12] -3.93%

CC(C)(CO)Cc1cc(C(C)(C)C)c(O)c(C(C)(C)C)c1
inactive: Potency [1] | Potency [2] | Potency [3] | Potency [4] | Potency [11] | Potency [8] | activity, negative = inhibition [12] -8.2%

COc1ccc(-c2ccc(N)[n+](CCCC(=O)O)n2)cc1
inactive: Potency [1] | Potency [2] | Potency [3] | Potency [4] | Potency [11] | Potency [6] | activity, negative = inhibition [12] -3.69%

CC(C)(C)c1cc(/C=C(\C#N)C(N)=S)cc(C(C)(C)C)c1O
inactive: Potency [1] | Potency [2] | Potency [3] | Potency [4] | Potency [11] | Potency [8]
active: Potency [6] 21.2 µM

O=[N+]([O-])c1cccc2c(Br)[nH]nc12
inactive: Potency [1] | Potency [2] | Potency [3] | Potency [6] | Potency [8] | activity, negative = inhibition [12] -1.9%

COC(=O)C1=C(C)NC(C)=C([N+](=O)[O-])C1c1ccccc1C(F)(F)F (stereo unspecified)
inactive: Potency [1] | Potency [2] | Potency [3] | Potency [4] | Potency [11] | Potency [8] | activity, negative = inhibition [12] -5.36%

O=c1[nH]ccc2c(O)cccc12
active: Potency [11] 56.2 µM | Potency [6] 29.9 µM
inactive: Potency [1] | Potency [2] | Potency [3] | Potency [4]

Cc1ccc([N+](=O)[O-])cc1S(=O)(=O)N(C)C
inactive: Potency [1] | Potency [2] | Potency [3] | Potency [4] | Potency [11] | Potency [6] | activity, negative = inhibition [12] -0.674%

N#C/C(=C\c1ccc(O)c(O)c1)C(=O)NCCc1ccccc1
inactive: Potency [1] | Potency [2] | Potency [4]
active: Potency [11] 44.7 µM

NC/C=C\C(=O)O
inactive: Potency [1] | Potency [2] | Potency [3] | Potency [4] | Potency [11] | Potency [6] | Potency [8] | activity, negative = inhibition [12] 3.97%

N=C(N)SCCc1cnc[nH]1
inactive: Potency [1] | Potency [2] | Potency [3] | Potency [4] | Potency [11] | Potency [6] | Potency [8] | activity, negative = inhibition [12] -14.3%

O=C1Cc2c([nH]c3ccc(Br)cc23)-c2ccccc2N1
inactive: Potency [1] | Potency [2] | Potency [3] | Potency [4] | Potency [8] | activity, negative = inhibition [12] -26.8%
active: Potency [11] 50.1 µM

O=c1onc2cnc3ccccc3n12
active: Potency [11] 56.2 µM | Potency [6] 26.7 µM
inactive: Potency [1] | Potency [2] | Potency [3] | Potency [4]

O=C(O)C1=CC(=C(c2ccc(O)c(C(=O)O)c2)c2ccc(O)c(C(=O)O)c2)C=CC1=O
inactive: Potency [1] | Potency [4]
active: Potency [2] 11.7 µM | Potency [3] 0.464 µM | Potency [11] 25.1 µM | Potency [6] 21.2 µM

NC(=Nc1ccccc1)NC(=O)c1nc(Cl)c(N)nc1N
inactive: Potency [1] | Potency [2] | Potency [3] | Potency [4] | Potency [8]
active: Potency [11] 56.2 µM | Potency [6] 26.7 µM

O=C(O)Cc1ccc(O)c(O)c1
inactive: Potency [1] | Potency [2] | Potency [3] | Potency [4] | Potency [6]
active: Potency [11] 31.6 µM

O=C(O)c1ccccc1Nc1ccccc1
inactive: Potency [1] | Potency [2] | Potency [3] | Potency [4] | Potency [8]

CCCCCCCC/C=C\CCCCCCCC(=O)NCCc1ccc(O)c(O)c1
inactive: Potency [1] | Potency [2] | Potency [3] | Potency [4] | Potency [11] | activity, negative = inhibition [12] -22.3%
active: Potency [6] 7.52 µM | Potency [8] 16.8 µM | Potency [13] 19.6 µM | Potency [14] 1.12 µM | Potency [15] 3.16 µM | Potency [9] 8.27 µM

CCN(c1nc(N)c(C(=O)N=C(N)N)nc1Cl)C(C)C
inactive: Potency [1] | Potency [2] | Potency [3] | Potency [4] | Potency [11] | activity, negative = inhibition [12] -3.16%

CC1CCN(CC[C@H]2CCCN2S(=O)(=O)c2cccc(O)c2)CC1
inactive: Potency [1] | Potency [2] | Potency [3] | Potency [4] | Potency [11] | Potency [6] | Potency [8] | activity, negative = inhibition [12] 1.65%

N#Cc1cc2nc(O)c(O)nc2cc1[N+](=O)[O-]
inactive: Potency [1] | Potency [2] | Potency [3] | Potency [4] | Potency [11] | Potency [6] | Potency [8] | activity, negative = inhibition [12] -14.6%
